Results filed as inconclusive are left out. Calls of active or inactive are those of the source. The calls were made as follows, unless noted: active = hit-call score of the fitted dose curve at least 0.9, where 1 is the maximum; inactive = score below 0.9.
Key:
[1] = ACEA_ER_80hr: ACEA Biosciences xCELLigence Real-Time Cell Analysis on Estrogen Receptor Agonism for Proliferation (AID 2282667; active = hit-call score of the fitted dose curve at least 0.9, where 1 is the maximum); conditions: T47D proliferation, impedance (xCELLigence), 80 h
Outline: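 Impedance readout (RT-CES) of T47D proliferation at 80 h post-dose; gain of signal vs DMSO baseline. Compounds: 8 conc, 1:4 serial, top 100 uM final, ≤0.5% DMSO; biological duplicate.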

[2] = ATG_CRE_CIS: Attagene CIS-FACTORIAL HepG2 Assay for human cAMP Responsive Element (CRE) binding protein 3 (AID 2282926); conditions: HepG2 CRE cis-reporter, Attagene multiplexed mRNA; actives raise or lower the signal
Outline: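 Endogenous CRE-binding activity in HepG2 is reported through a cis-regulated transfected reporter. Following a day of exposure, mRNA levels are determined by reverse transcription PCR and fluorescent fragment analysis; fits run in both directions versus DMSO.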

[3] = biological target: CCAAT/enhancer-binding protein beta (Homo sapiens) (UniProt P17676); assay: ATG_C_EBP_CIS: Attagene CIS-FACTORIAL HepG2 Assay for human CCAAT/Enhancer Binding Protein (C/EBP) beta (AID 2282927); conditions: HepG2 Attagene cis-factorial transcription factor reporter; actives raise or lower the signal
CCAAT/enhancer-binding protein beta (Homo sapiens), sequence (P17676 whole entry, looked up): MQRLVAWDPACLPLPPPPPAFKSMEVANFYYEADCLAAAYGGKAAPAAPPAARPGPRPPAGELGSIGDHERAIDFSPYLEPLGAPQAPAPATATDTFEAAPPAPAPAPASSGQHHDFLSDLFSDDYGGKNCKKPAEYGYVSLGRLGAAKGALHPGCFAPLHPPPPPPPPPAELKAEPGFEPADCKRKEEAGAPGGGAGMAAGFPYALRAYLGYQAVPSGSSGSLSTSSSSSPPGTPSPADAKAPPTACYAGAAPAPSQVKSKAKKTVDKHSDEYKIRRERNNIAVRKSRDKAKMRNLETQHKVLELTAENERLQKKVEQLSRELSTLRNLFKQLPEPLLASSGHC
Outline: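 Following a 24 h incubation with test chemical, transfected HepG2 cells yielded RNA whose reporter transcripts were quantified by RT-PCR and fluorescent capillary electrophoresis, with DMSO serving as baseline for bidirectional fitting.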

[4] = ATG_DR4_LXR_CIS: Attagene CIS-FACTORIAL HepG2 Assay for human Liver X Receptor (LXR), DR4 submotif (AID 2282929); conditions: HepG2 Attagene DR4 cis-reporter, mRNA transcription; actives raise or lower the signal
Outline: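 Fluorescence intensity of labelled reporter cDNA fragments, separated by capillary electrophoresis, gives the signal. HepG2 cells bearing cis-regulated reporter constructs were treated 24 h; activity fitted bidirectionally relative to DMSO negative control.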

[5] = ATG_AP_1_CIS: Attagene CIS-FACTORIAL HepG2 Assay for human Activator Protein 1 (AP-1) (AID 2282931); conditions: HepG2 Attagene cis-factorial AP-1 reporter mRNA; actives raise or lower the signal
Outline: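 Multiplexed HepG2 reporter assay, 24 h dosing. mRNA induction detected by RT-PCR plus capillary electrophoresis. Activity fitted in both directions against DMSO.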

[6] = ATG_AP_2_CIS: Attagene CIS-FACTORIAL HepG2 Assay for human Activator Protein 2 (AP-2) (AID 2282932); conditions: HepG2 AP-2 cis-reporter, Attagene transcription factor profiling; actives raise or lower the signal
Outline: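 HepG2 cells were transiently transfected with multiple cis-promoter reporter transcription units and dosed for 24 h. Reporter mRNA was measured by RT-PCR with capillary electrophoresis fluorescence; bidirectional fits relative to DMSO baseline.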

[7] = ATG_BRE_CIS: Attagene CIS-FACTORIAL HepG2 Assay for human Bone Morphogenetic Protein (BMP) Response Element (BRE) (AID 2282933); conditions: HepG2 BMP response element reporter, Attagene transcription factor profiling; actives raise or lower the signal
Outline: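 Endogenous transcription factor activity read in transiently transfected HepG2 cells after 24 h chemical exposure. Bidirectional curve fitting against DMSO; readout is reporter transcript level by RT-PCR with capillary electrophoresis of labelled products.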

[8] = biological target: Retinoic acid receptor alpha (Homo sapiens) (UniProt P10276); assay: ATG_DR5_RAR_CIS: Attagene CIS-FACTORIAL HepG2 Assay for human Retinoic Acid Receptor Alpha (RARE), DR5 submotif (AID 2282934); conditions: HepG2 Attagene cis-factorial RARE DR5 reporter, mRNA; actives raise or lower the signal
Retinoic acid receptor alpha (Homo sapiens), sequence (P10276 whole entry, looked up): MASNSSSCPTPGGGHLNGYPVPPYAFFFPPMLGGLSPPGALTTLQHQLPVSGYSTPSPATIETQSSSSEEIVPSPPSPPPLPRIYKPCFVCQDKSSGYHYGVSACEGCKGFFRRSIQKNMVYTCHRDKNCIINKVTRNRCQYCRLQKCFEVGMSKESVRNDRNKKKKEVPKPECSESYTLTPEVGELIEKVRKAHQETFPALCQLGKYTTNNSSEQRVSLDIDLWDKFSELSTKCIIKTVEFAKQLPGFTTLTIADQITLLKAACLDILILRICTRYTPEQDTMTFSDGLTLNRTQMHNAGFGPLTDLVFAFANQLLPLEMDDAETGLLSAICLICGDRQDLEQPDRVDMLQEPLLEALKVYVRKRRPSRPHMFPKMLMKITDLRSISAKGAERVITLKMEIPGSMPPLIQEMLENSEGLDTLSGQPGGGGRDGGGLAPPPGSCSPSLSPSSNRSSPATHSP
Outline: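 Endpoint fitted in both directions relative to DMSO as negative control. It reflects DR5 cis-element reporter mRNA induction in transiently transfected HepG2 cells, measured 24 h after dosing through RT-PCR and fluorescent capillary electrophoresis.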

[9] = biological target: Transcription factor E2F1 (Homo sapiens) (UniProt Q01094); assay: ATG_E2F_CIS: Attagene CIS-FACTORIAL HepG2 Assay for human E2F Transcription Factor 1 (AID 2282935); conditions: HepG2 Attagene cis-reporter, E2F reporter RNA transcripts; actives raise or lower the signal
Transcription factor E2F1 (Homo sapiens), sequence (Q01094 whole entry, looked up): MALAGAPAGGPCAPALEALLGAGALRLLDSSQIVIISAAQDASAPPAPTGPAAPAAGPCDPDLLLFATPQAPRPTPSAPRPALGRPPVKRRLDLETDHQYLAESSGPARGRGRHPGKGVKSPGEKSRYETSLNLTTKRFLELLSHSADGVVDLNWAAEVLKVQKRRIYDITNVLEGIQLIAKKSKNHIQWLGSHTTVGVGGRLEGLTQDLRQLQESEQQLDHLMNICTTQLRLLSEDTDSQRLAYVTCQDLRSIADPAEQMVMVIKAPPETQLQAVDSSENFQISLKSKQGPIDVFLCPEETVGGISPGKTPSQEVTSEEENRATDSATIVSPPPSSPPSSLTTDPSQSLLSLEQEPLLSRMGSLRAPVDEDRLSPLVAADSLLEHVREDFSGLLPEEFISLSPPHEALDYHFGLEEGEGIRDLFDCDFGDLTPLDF
Outline: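 HepG2 cells transiently transfected with multiplexed cis-element reporter units, dosed for 24 h. Reporter mRNA measured by RT-PCR, 6-FAM primer-extension labeling, HpaI digestion and capillary electrophoresis; bidirectional fit versus DMSO baseline.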

[10] = ATG_E_Box_CIS: Attagene CIS-FACTORIAL HepG2 Assay for human Enhancer Box (E-box) (AID 2282936); conditions: HepG2 E-box cis-reporter transcription, actives raise or lower the signal
Outline: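 HepG2 cells transiently transfected with multiplexed cis-element reporter units sensing endogenous transcription factor activity; 24 h compound exposure. Reporter mRNA measured by RT-PCR, 6-FAM primer extension, HpaI digestion and capillary electrophoresis; bidirectional fit versus DMSO.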

[11] = ATG_M_61_CIS: Attagene CIS-FACTORIAL HepG2 Assay for M61 Transcription Factor (Internal Marker) (AID 2282937); conditions: HepG2 Attagene CIS-FACTORIAL M61 internal marker reporter; actives raise or lower the signal
Outline: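 Endogenous transcription factor activity in HepG2 is read through transiently transfected cis-element reporter units. After 24 h dosing, RNA undergoes reverse transcription, PCR and primer extension with 6-FAM before capillary electrophoresis; DMSO-referenced bidirectional fit.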

[12] = ATG_EGR_CIS: Attagene CIS-FACTORIAL HepG2 Assay for human Early Growth Response 1 (EGR1) (AID 2282938); conditions: HepG2 Attagene CIS-FACTORIAL EGR reporter mRNA; actives raise or lower the signal
Outline: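 Activity is taken as induction or loss of reporter mRNA versus DMSO, fitted bidirectionally. Transcripts from cis-regulated reporter units in transiently transfected HepG2 were measured after 24 h by RT-PCR with capillary electrophoresis.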

[13] = ATG_M_19_CIS: Attagene CIS-FACTORIAL HepG2 Assay for M19 Transcription Factor (Internal Marker) (AID 2282939); conditions: HepG2 Attagene CIS-FACTORIAL M19 internal marker reporter; actives raise or lower the signal
Outline: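 Internal marker readout, fitted in both directions against DMSO, from HepG2 cells carrying transfected cis-element reporter constructs; RT-PCR and capillary electrophoresis of reporter mRNA after 24 h exposure.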

[14] = ATG_ERE_CIS: Attagene CIS-FACTORIAL HepG2 Assay for Estrogen Response Element (ERE) (AID 2282940); conditions: HepG2 ERE cis-reporter, Attagene RNA transcript; actives raise or lower the signal
Outline: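 After 24 h compound treatment, RNA from transfected HepG2 cells was reverse-transcribed, reporter cDNA PCR-amplified, FAM-labelled, HpaI-cut and resolved by capillary electrophoresis. ERE-driven cis reporter transcripts reflect endogenous factors; gain or loss scored against DMSO.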

[15] = ATG_Ets_CIS: Attagene CIS-FACTORIAL HepG2 Assay for human Erythroblast Transformation Specific (ETS) (AID 2282941); conditions: HepG2 ETS cis-reporter transcription, actives raise or lower the signal
Outline: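 After transient cis-reporter transfection, HepG2 cells receive test chemical for 24 h. Reporter mRNA levels, measured by RT-PCR and capillary electrophoresis fluorescence, are analysed bidirectionally relative to the DMSO baseline.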

[16] = biological target: Hepatocyte nuclear factor 3-beta (Homo sapiens) (UniProt Q9Y261); assay: ATG_FoxA2_CIS: Attagene CIS-FACTORIAL HepG2 Assay for human Forkhead box A2 (FOXA2) (AID 2282942); conditions: HepG2 cis-reporter transcription factor activity, 24 h; actives raise or lower the signal
Hepatocyte nuclear factor 3-beta (Homo sapiens), sequence (Q9Y261 whole entry, looked up): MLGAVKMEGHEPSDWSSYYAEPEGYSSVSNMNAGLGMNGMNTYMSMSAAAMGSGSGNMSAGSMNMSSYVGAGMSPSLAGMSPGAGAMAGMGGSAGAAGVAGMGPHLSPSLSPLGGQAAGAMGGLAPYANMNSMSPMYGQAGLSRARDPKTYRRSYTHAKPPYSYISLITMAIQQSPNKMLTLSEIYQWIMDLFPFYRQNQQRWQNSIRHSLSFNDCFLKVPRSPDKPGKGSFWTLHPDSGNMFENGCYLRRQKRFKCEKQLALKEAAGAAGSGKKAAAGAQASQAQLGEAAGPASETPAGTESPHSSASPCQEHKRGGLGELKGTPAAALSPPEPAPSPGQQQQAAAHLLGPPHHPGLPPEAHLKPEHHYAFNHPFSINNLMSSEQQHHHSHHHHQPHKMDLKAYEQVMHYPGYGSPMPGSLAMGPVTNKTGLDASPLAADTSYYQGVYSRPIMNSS
Outline: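 Reporter transcript induction is measured by fluorescence after capillary electrophoresis of RT-PCR products from HepG2 cells exposed 24 h. Cis-regulated reporter units report endogenous factor activity; curves fitted both directions against DMSO.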

[17] = ATG_FoxO_CIS: Attagene CIS-FACTORIAL HepG2 Assay for human Forkhead box O (FoxO) (AID 2282943); conditions: HepG2 Attagene cis-reporter, FoxO element, mRNA; actives raise or lower the signal
Outline: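 Values reflect reporter mRNA induction or loss in HepG2 cells 24 h post-dosing, fitted bidirectionally with DMSO as negative control and baseline. Detection used RT-PCR and fluorescence capillary electrophoresis.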

[18] = ATG_GATA_CIS: Attagene CIS-FACTORIAL HepG2 Assay for human GATA Binding Protein (AID 2282944); conditions: HepG2 GATA cis-element reporter, Attagene multiplex mRNA; actives raise or lower the signal
Outline: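 Reporter transcripts from a GATA cis-regulated unit, among multiplexed reporters in transfected HepG2 cells, were measured by RT-PCR with capillary electrophoresis after 24 h dosing. Induction or loss scored relative to DMSO.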

[19] = biological target: Aryl hydrocarbon receptor (Homo sapiens) (UniProt P35869); assay: ATG_Ahr_CIS: Attagene CIS-FACTORIAL HepG2 Assay for human Aryl Hydrocarbon Receptor (Ahr) (AID 2282930); conditions: HepG2 AhR cis-factorial reporter transcription; actives raise or lower the signal
Aryl hydrocarbon receptor (Homo sapiens), sequence (P35869 whole entry, looked up): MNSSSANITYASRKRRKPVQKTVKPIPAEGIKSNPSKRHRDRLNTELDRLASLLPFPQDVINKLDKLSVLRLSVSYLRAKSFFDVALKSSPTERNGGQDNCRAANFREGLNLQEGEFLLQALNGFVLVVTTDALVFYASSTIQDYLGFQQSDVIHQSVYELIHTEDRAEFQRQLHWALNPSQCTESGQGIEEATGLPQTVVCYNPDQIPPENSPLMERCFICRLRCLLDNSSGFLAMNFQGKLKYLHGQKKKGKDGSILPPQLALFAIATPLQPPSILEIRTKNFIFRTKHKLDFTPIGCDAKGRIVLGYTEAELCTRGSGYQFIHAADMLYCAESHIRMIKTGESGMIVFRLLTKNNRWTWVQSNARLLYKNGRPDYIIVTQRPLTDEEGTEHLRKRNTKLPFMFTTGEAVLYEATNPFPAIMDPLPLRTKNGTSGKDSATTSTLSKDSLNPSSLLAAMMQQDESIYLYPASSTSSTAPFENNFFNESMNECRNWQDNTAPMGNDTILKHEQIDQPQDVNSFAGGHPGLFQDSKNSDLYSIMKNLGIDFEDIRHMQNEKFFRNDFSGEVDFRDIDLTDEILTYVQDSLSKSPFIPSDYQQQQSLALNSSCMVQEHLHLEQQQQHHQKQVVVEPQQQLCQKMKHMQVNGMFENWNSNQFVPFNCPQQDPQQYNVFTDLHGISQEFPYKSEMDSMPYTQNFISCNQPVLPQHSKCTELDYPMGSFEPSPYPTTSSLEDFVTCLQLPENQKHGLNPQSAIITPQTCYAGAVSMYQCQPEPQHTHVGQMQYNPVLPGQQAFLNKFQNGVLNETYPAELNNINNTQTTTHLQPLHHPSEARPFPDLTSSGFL
Outline: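 Values derive from bidirectional fitting against DMSO negative control. Underlying signal: cis-element reporter mRNA in transiently transfected HepG2, harvested 24 h post-dose and measured by RT-PCR plus capillary electrophoresis.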

Measured: AC50

C[C@]12CC[C@H]3C(=CCc4cc(O)ccc43)[C@@H]1CCC2=O
active: [1] 0.00143 µM | [14] 0.0626 µM
not listed: [19]
inactive: all other assays above

CC1=CCC(=O)O1
not listed: [4] | [14] | [16] | [19]
inactive: all other assays above

Oc1ccc2c(c1)CCC2
active: [14] 55.2 µM
not listed: [19]
inactive: all other assays above

CCOC(C=C(C)CCC=C(C)C)OCC
not listed: [10] | [16]
inactive: all other assays above

CCN(CCO)S(=O)(=O)C(F)(F)C(F)(F)C(F)(F)C(F)(F)C(F)(F)C(F)(F)C(F)(F)C(F)(F)F
active: [2] 28.9 µM
not listed: [19]
inactive: all other assays above

Source: PubChem BioAssay (EPA / NIEHS)
